DT40 TDP1 no CPT – qHTS for Inhibitors of human tyrosyl-DNA phosphodiesterase 1 (TDP1): qHTS in cells in absence of CPT; 15% of 420,000 active; DT40 Tdp1-/- hTDP1 cells, no CPT, ATP luminescence, 48 h; Potency, µM (titrated, usually from 46.2 µM), inactives show top-dose activity change, negative = growth inhibition, usual class: inhibitors; further: potency means the concentration at half of the fitted maximal effect; on the % scale 0 is the no-effect control and ±100 the full control effect; nearly all actives have a fitted effect of over 55% in size
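Chicken DT40 Tdp1-/- cells complemented with human TDP1, screened without camptothecin (DMSO vehicle only), 400 cells/well. Compounds pin-transferred, cells incubated at 37 °C for at least 48 hr. Growth read as ATP-dependent luminescence (CellTiter-Glo, 30 min at RT).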
DT40 TDP1 CPT – growth inhibition of DT40 Tdp1-/-;hTDP1 cells with camptothecin (screen for TDP1 inhibitors); chicken DT40 Tdp1-/-;hTDP1 cells + 20 nM CPT, ATP luminescence, 48 h; Potency, µM (top dose mostly 46.2 µM), for the others: at the top dose activity change, negative = growth inhibition, usual class: inhibitors; 12% of 420,000 active; further: potency means the concentration at half of the fitted maximal effect; on the % scale 0 is the no-effect control and ±100 the full control effect; nearly all actives have a fitted effect of over 55% in size
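Chicken DT40 Tdp1-/- cells complemented with human TDP1, 400 cells/well, exposed to compounds plus 20 nM camptothecin for at least 48 h at 37 C; viability read as ATP content by CellTiter-Glo luminescence.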
HepG2 tox – kills HepG2 cells in TGF-b inhibitor counter-screen. HepG2 CAGA-GFP viability, ATP luminescence, 18 h. Potency, µM (titrated, usually from 46.1 µM), without a hit: top-dose activity change, negative = cytotoxicity, actives largely listed as cytotoxic. 0.76% of 410,000 active. AID 588856; further: potency means the concentration at half of the fitted maximal effect
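HepG2 CAGA-GFP cells (1000/well, DMEM with 1% FBS) received compound, then TGF-beta at 500 pg/mL final, and were incubated 18 hours at 37 degrees C. Viability was read by CellTiter-Glo luminescence. Media-only wells were set as complete cell-killing and DMSO as no toxicity.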
TGFb SMAD3 inh – inhibitors of TGF-b signaling | HepG2 CAGA-GFP TGF-b/SMAD3 reporter, GFP fluorescence, 18 h; TGF-beta stimulated, 500 pg/mL final | Potency, µM (doses to about 46.1 µM), for inactives: top-dose activity, negative = inhibition, usual class: inhibitors | 1.2% of 410,000 active | AID 588855; further: potency means the concentration at half of the fitted maximal effect; on the % scale 0 is the no-effect control and ±100 the full control effect; nearly all actives have a fitted effect of over 65% in size
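Cell-based qHTS in HEPG2 carrying a CAGA-GFP Smad reporter; compounds added before 500 pg/mL final TGF-beta, 18 h incubation at 37 degrees C, GFP fluorescence quantified per cell by imaging cytometry.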
ASM inhibitor – human S-ASM enzyme inhibition | Potency, µM (series often up to 57.5 µM), inactives show top-dose activity change, negative = inhibition, most hits filed as inhibitors | placental ASM, HMU-PC fluorogenic substrate, 60 min | AID 504937 | 0.006% of 340,000 active; further: potency means the concentration at half of the fitted maximal effect
Target sequence (P17405 47-631 limits assumed): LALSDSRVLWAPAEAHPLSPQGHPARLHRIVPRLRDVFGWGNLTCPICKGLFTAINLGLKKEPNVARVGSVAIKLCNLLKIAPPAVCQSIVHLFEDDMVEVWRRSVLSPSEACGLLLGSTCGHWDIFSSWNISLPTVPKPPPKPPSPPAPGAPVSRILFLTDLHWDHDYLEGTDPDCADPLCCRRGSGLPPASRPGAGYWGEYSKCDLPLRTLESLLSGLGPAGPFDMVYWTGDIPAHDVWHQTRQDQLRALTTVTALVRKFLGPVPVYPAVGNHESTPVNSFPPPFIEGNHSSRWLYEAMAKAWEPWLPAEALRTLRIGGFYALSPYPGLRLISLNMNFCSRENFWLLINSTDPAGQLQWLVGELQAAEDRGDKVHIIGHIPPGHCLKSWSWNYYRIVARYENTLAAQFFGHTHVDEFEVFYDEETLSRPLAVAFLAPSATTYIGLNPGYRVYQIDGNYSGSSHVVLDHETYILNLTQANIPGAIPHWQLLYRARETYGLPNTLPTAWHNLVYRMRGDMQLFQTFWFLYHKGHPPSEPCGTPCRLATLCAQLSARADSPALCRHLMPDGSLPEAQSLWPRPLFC
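Fluorogenic HMU-PC substrate (9 uM final) is turned over by placental ASM in 60 min at 37 C after a 10 min compound preincubation. Reaction ended by alkaline stop (pH 10), with fluorescence read at 386/447 nm.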
IL1B secr inh – blocks inflammasome-driven IL-1 beta release; THP-1 LPS/ATP IL-1B secretion, AlphaLISA, 16 h; hits give low values; activity change, % at 57.5 µM; 4.7% of 360,000 active; AID 743279; in the data active means activity change below about -50%; inconclusive means mostly about -30% to -49%; further: on the % scale 0 is the no-effect control and ±100 the full control effect
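THP-1 cells pretreated 1 hr with compounds (up to 57.5 uM final), then stimulated with LPS (250 ng/mL final) plus ATP (1.25 mM final); secreted IL-1B measured by AlphaLISA after 16 hr, decreased signal indicating inhibition.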
An asterisk follows results filed as active; ? = inconclusive; / = not tested or not shown. A selection: hits, their analogues and other compounds. The true share with any hit is near 19%. Unless noted, the call rests on the fitted dose curve; in most records, active means well fitted curve in the direction sought with a large enough effect; inconclusive means small, poorly fitted or top-dose-only effect, or another doubt; inactive means no such curve, though single readings can be large; an effect the other way counts as inactive or inconclusive.

SMILES | DT40 TDP1 no CPT | DT40 TDP1 CPT | HepG2 tox | TGFb SMAD3 inh | ASM inhibitor | IL1B secr inh
O=C(NCc1ccccc1)c1cc(C2CCCN(S(=O)(=O)c3cccc4cccnc34)C2)on1 (stereo not given) | ? | ? | -5% | 1% | / | 15
COc1ccc(-c2cc(C(=O)Nc3sc4c(c3C#N)CCCC4)c3ccccc3n2)cc1OC | -27% | 0% | -50% | -10% | -16% | -26
CC(=O)N1CCc2cc(S(=O)(=O)NC(Cc3ccccc3)C(=O)Nc3ccc(C)cc3C)ccc21 (stereo not given) | -7% | ? | -10% | ? | / | /
COc1ccc(N2CCN(c3nc4ccccc4n4c(C)nnc34)CC2)cc1 | -9% | -6% | 1% | 46% | / | /
O=C(Nc1ccc(CN2CCOCC2)cc1)c1ccccc1F | 6% | -4% | -7% | 19% | -1% | -8
O=C(Nc1ccc(-c2cnco2)cc1)c1ccc(Cl)cc1 | -6% | 9% | 10% | 12% | -1% | ?
Cc1c(C(=O)NCc2cccs2)sc(=O)n1Cc1ccc(S(=O)(=O)N(C)C)cc1 | 23µM* | ? | -6% | -15% | / | -20
CN(C)CCNC(=O)c1[nH]c(C(F)(F)F)nc1-c1ccccc1 | 6% | 4% | 16% | 9% | / | 8
CN(C)c1cnn(-c2ccccc2)c(=O)c1Cl | -6% | -23% | -1% | -3% | 6% | 9
COc1ccc2[nH]c(=O)c(CN(Cc3ccccc3)Cc3nnnn3CC3CCCO3)cc2c1 (stereo not given) | ? | ? | 0% | -4% | 39% | 0
O=C(Nc1cc(C(F)(F)F)ccc1Cl)c1cc(-c2ccc3c(c2)OCCO3)on1 | ? | ? | 3% | 32% | / | /
COCCNC(=O)COC(=O)c1cccnc1SC | -108% | 18µM* | 3% | 1% | 3% | 20
CC(C)c1nn2c(=O)cc(COC(=O)c3ccc(NC(=O)COc4ccccc4)cc3)nc2s1 | -30% | 3% | 4% | 3% | / | /
COc1ccc([C@H]2C[C@@H](n3cc(COC(=O)c4ccccc4)nn3)[C@H](O)CN2C(=O)C2CCCCC2)cc1 | -11% | 4% | -10% | ? | / | -9
N#Cc1cc2ccccc2nc1SCC(=O)Nc1ccc(S(=O)(=O)N2CCCC2)cc1 | 18µM* | 21µM* | -1% | 9% | -6% | 2
CC(C)CC(=O)Nc1ccc2c(c1)nc(CCN1CCCCC1)n2C | -27% | -3% | -20% | -45% | 2% | -8
COC(=O)c1ccc2nc(NC(=O)CCS(=O)(=O)c3ccccc3)sc2c1 | 9.2µM* | 8.2µM* | 2% | ? | -3% | 15
CCOc1ccc(CCNC(=O)C2CCCN(S(=O)(=O)c3c(C)n[nH]c3C)C2)cc1OCC (stereo not given) | 9.2µM* | ? | 25% | 9% | 0% | 3
Cc1cc2nnc(SCC(=O)Nc3cc(S(=O)(=O)N4CCOCC4)ccc3Cl)n2c2ccccc12 | 16µM* | ? | 8% | 0% | -5% | ?
O=[N+]([O-])c1ccc(CN2CCC(Cc3ccccc3)CC2)cc1 | ? | ? | -27% | -18% | 0% | -1
Nc1c(C(=O)Nc2ccc(Br)cc2)sc2nc(-c3ccco3)ccc12 | 15µM* | ? | -72% | ? | 99% | 8
CC(NC(=O)c1ccccc1F)c1nnc(SCC(=O)NC2=NCCS2)n1C (stereo not given) | 4% | 13% | -4% | 9% | 4% | 6
CCOC(=O)C1CCN(c2nc3ccccc3nc2C(C#N)C(=O)OCCOC)CC1 (stereo not given) | ? | ? | 5% | -8% | -5% | -10
Cc1ccc(C)c(N2CCN(CCN3CCCCC3)CC2)c1 | ? | -28% | -1% | 11% | 1% | 6
CSc1ccc(-c2nc3cccc(C)n3c2Nc2ccc3c(c2)OCO3)cc1 | 18µM* | ? | -31% | 6% | / | /
O=C(O)c1cccc(NC(=O)c2ccccc2)c1 | 3% | -18% | -17% | 1% | -1% | -14
